According to PubChem BioAssay (NCI):
The panel holds about 83,000 compounds, 20% with a hit somewhere; the sample as a whole holds those more often.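 Single-concentration screen, 48 h exposure, 96-well plates. Endpoint: percent growth. Below 10 = active.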 Calls of active or inactive are those of the source.

Tests used:
Test in all cases: NCI-60 one-dose screen, 48 h (100 = growth as untreated, 0 = no growth, -100 = all killed)
[1] = system: SR leukemia; details: 10 µM unless noted
[2] = system: RPMI-8226 leukemia; details: 10 µM unless noted
[3] = system: OVCAR-8 ovarian; details: 10 µM unless noted
[4] = system: OVCAR-5 ovarian; details: 10 µM unless noted
[5] = system: SK-OV-3 ovarian; details: 10 µM unless noted
[6] = system: IGROV1 ovarian; details: 10 µM unless noted
[7] = system: OVCAR-3 ovarian; details: 10 µM unless noted
[8] = system: HS 578T breast; details: 10 µM unless noted
[9] = system: NCI/ADR-RES ovarian; details: 10 µM unless noted
[10] = system: T-47D breast; details: 10 µM unless noted
[11] = system: BT-549 breast; details: 10 µM unless noted
[12] = system: MDA-MB-435 melanoma; details: 10 µM unless noted
[13] = system: MCF7 breast; details: 10 µM unless noted
[14] = system: HCT-116 colon; details: 10 µM unless noted
[15] = system: HCC-2998 colon; details: 10 µM unless noted
[16] = system: KM12 colon; details: 10 µM unless noted
[17] = system: SW-620 colon; details: 10 µM unless noted
[18] = system: OVCAR-4 ovarian; details: 10 µM

Measured: growth

NC(=O)CC1C=CCC1 (stereo not drawn)
inactive: [1] 106% | [2] 96.5% | [3] 84.7% | [4] 96.7% | [5] 105% | [6] 107% | [7] 111% | [8] 110% | [9] 109% | [10] 106% | [11] 90.1% | [12] 102% | [13] 92.1% | [14] 105% | [15] 101% | [16] 102%

COc1ccc(/C=C/C=C\C(=O)c2ccc(-n3ccnc3)cc2)cc1
inactive: [1] 82.1% | [2] 71.5% | [3] 86.4% | [4] 103% | [5] 97% | [6] 93.5% | [7] 96.7% | [8] 91.1% | [9] 104% | [10] 58.1% | [11] 50% | [12] 92.8% | [13] 79.5% | [15] 99.9% | [16] 92.8%
active: [14] -76.2%

O=c1[nH]c2cc(Cl)c(Cl)cc2n2cc3ncccc3c12
inactive: [1] 27.4% | [2] 76.1% | [3] 82.4% | [4] 146% | [5] 98.9% | [6] 86.2% | [7] 84.5% | [8] 99.2% | [10] 49% | [11] 109% | [12] 87% | [17] 53.4% | [13] 30.4% | [14] 71.1% | [15] 88% | [16] 78.4%

C=C(C)[C@@H]1CC[C@]2(C)[C@H](CC=C3[C@@H]4[C@@H](C)[C@H](C)CC[C@]4(C(N)=O)CC[C@]32C)[C@@]1(C)CCC#N
inactive: [1] 30.2% [100 µM]
active: [2] -21.1% [100 µM] | [3] 3.49% [100 µM] | [4] 1.03% [100 µM] | [5] 5.31% [100 µM] | [6] 7.81% [100 µM] | [10] 5.58% [100 µM] | [11] -25.4% [100 µM] | [12] 1.04% [100 µM] | [17] 7.86% [100 µM] | [13] 2.14% [100 µM] | [14] -43.8% [100 µM] | [15] -22.4% [100 µM] | [16] -46.4% [100 µM]

[2H]C1([2H])CCN(C(=O)C2CC2)c2cc(NS(=O)(=O)c3ccc(-c4cccc(C(N)=O)c4)cc3)ccc21
inactive: [1] 38.1% | [2] 37.1% | [3] 53.9% | [4] 60.6% | [5] 26.1% | [6] 32.4% | [8] 18.7% | [9] 95% | [10] 19.5% | [11] 79% | [17] 31% | [13] 21.4% | [14] 81.5% | [15] 60.1% | [16] 19.8%
active: [12] -11.2%

CC1(C)C(=O)/C(=C\c2cccnc2)C[C@]2(C)[C@H]3CC[C@@H]4[C@H]5[C@H](C(=O)/C=C/c6cccnc6)CC[C@]5(C(=O)O)CC[C@@]4(C)[C@]3(C)CC[C@@H]12
active: [2] -27% [100 µM] | [3] 0.147% [100 µM] | [4] -49% [100 µM] | [5] -68.5% [100 µM] | [6] -34.3% [100 µM] | [7] -75.4% [100 µM] | [8] -0.172% [100 µM] | [9] -1.33% [100 µM] | [10] -10% [100 µM] | [11] -32.2% [100 µM] | [12] -78.2% [100 µM] | [13] -41.9% [100 µM] | [14] -56.7% [100 µM] | [15] -76.4% [100 µM] | [16] -82.1% [100 µM]
inactive: [1] 25.8% [100 µM]

N#C/C(C(=O)c1ccccc1)=C1/C(=O)Nc2ccccc21
active: [14] -50.4%
inactive: [1] 112% | [2] 112% | [3] 97.2% | [4] 101% | [5] 85.3% | [6] 86.1% | [7] 108% | [8] 91.4% | [9] 103% | [10] 97.1% | [11] 48.3% | [12] 97.6% | [13] 89.1% | [15] 112% | [16] 100%

Nn1c(Nc2ccc(S(=O)(=O)Nc3ncccn3)cc2)nnc(/C=C/c2c(O)ccc3ccccc23)c1=O
inactive: [1] 89.7% | [2] 72.4% | [3] 93.4% | [18] 75.8% | [5] 84.2% | [6] 82.9% | [7] 80.1% | [8] 94.9% | [10] 70.9% | [11] 101% | [12] 95.2% | [17] 94% | [13] 76.6% | [14] 89.9% | [15] 114% | [16] 82.9%

O=S(=O)(NCCNc1nccc(-c2c(-c3cccc(F)c3)nc3occn23)n1)c1ccc(C(F)(F)F)cc1
inactive: [1] 88.3% | [2] 75.5% | [4] 102% | [18] 87.6% | [5] 79.5% | [6] 77% | [7] 99.1% | [8] 74.3% | [9] 95.5% | [10] 61.9% | [11] 106% | [12] 76.3% | [17] 101% | [14] 76.5% | [15] 125% | [16] 92%

C[C@H]1[C@H](C)CC[C@]2(C(=O)O)CC[C@]3(C)C(=CC[C@@H]4[C@@]5(C)C/C(=C/c6cccnc6)[C@H](O)C(C)(C)[C@@H]5CC[C@]43C)[C@H]12
active: [2] -4.1% [100 µM] | [4] -13.7% [100 µM] | [5] 5.9% [100 µM] | [6] 7.23% [100 µM] | [8] 4.34% [100 µM] | [9] 1.11% [100 µM] | [11] -7.55% [100 µM] | [12] 7.2% [100 µM] | [13] 3.47% [100 µM] | [14] -24.6% [100 µM] | [15] -8.19% [100 µM] | [16] -37.1% [100 µM]
inactive: [1] 25.4% [100 µM] | [3] 12.4% [100 µM] | [10] 15.2% [100 µM] | [17] 14.9% [100 µM]

Brc1ccc2c(c1)CN(C1CCCCC1)CO2
inactive: [1] 96.3% | [2] 103% | [3] 114% | [4] 97.9% | [5] 92.3% | [6] 107% | [7] 116% | [9] 97.5% | [10] 96.2% | [12] 103% | [17] 100% | [13] 106% | [14] 108% | [15] 102% | [16] 100%

Cc1ccc(NC(=S)/N=c2/n(-c3ccccc3)nc3n2CCN3C2=NCCN2)cc1
inactive: [1] 112% | [2] 104% | [3] 105% | [4] 98.2% | [5] 114% | [6] 120% | [7] 129% | [8] 111% | [9] 112% | [10] 92.2% | [12] 105% | [13] 94.6% | [14] 48.6% | [15] 102% | [16] 109%
active: [11] -6.96%

COc1ccc(-c2c(C)nn3c(NCCN4CCOCC4)cc(C)nc23)cc1OC
inactive: [1] 79.8% | [2] 105% | [3] 103% | [4] 94.3% | [5] 101% | [6] 117% | [7] 103% | [8] 79% | [9] 99.8% | [10] 88.2% | [11] 93.3% | [12] 101% | [13] 95.3% | [14] 90% | [15] 104% | [16] 107%

C=C(C)[C@@H]1CC[C@]2(COC(=O)c3ccccc3C(=O)O)CC[C@]3(C)[C@H](CC[C@@H]4[C@@]5(C)CC[C@H](OC(=O)c6ccccc6C(=O)O)C(C)(C)[C@@H]5CC[C@]43C)[C@@H]12
active: [7] 2% [100 µM] | [8] -3.77% [100 µM] | [15] 4.42% [100 µM]
inactive: [1] 63.8% [100 µM] | [2] 28.4% [100 µM] | [3] 46.7% [100 µM] | [4] 105% [100 µM] | [5] 47.9% [100 µM] | [6] 31% [100 µM] | [9] 23.1% [100 µM] | [10] 39.6% [100 µM] | [11] 28.1% [100 µM] | [12] 30.8% [100 µM] | [13] 48.6% [100 µM] | [14] 21.3% [100 µM] | [16] 11.8% [100 µM]

CC[C@]12C=CCN3CC[C@@]4(c5ccc(OC)cc5N(C)[C@H]4[C@@](O)(C(=O)OC)[C@@H]1OC(=O)CCC(=O)O[C@H]1CC[C@H]4[C@@H]5CCC6=CC(=O)CC[C@@H]6[C@H]5CC[C@]14C)[C@@H]32
inactive: [1] 10.5% [100 µM] | [3] 26.4% [100 µM] | [4] 23.7% [100 µM] | [5] 13.2% [100 µM] | [9] 10.8% [100 µM] | [10] 21.6% [100 µM] | [17] 11.1% [100 µM] | [13] 11.7% [100 µM]
active: [2] -22.1% [100 µM] | [6] -46.3% [100 µM] | [8] 4.75% [100 µM] | [11] -8.65% [100 µM] | [12] 7.01% [100 µM] | [14] 3.76% [100 µM] | [15] 3.12% [100 µM] | [16] 6.43% [100 µM]

O=[N+]([O-])c1ccc(O)c(-c2nc3ccccc3s2)c1
inactive: [1] 84.5% | [2] 51.1% | [3] 92% | [4] 112% | [5] 81.2% | [6] 70% | [8] 67.3% | [9] 82.8% | [10] 49.7% | [11] 60.7% | [12] 71.4% | [17] 87.8% | [13] 81% | [14] 73% | [15] 89.7% | [16] 77.2%
